From the supplement of paper PMC6555819

The sequences below were run on VDR:RXRa (NR concentration 270 nM, RXRa partner concentration 90 nM) (assay: PBM binding z-score (relative to random genomic background probes); higher = stronger binding; sequences stand for … in GC…GCGATTGACAGCGTAGAATGAAGG).
Method: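 Protein-binding microarray (Agilent 4x180K custom design, double-stranded 60-nt probes: 5' GC cap, 34-nt variable region, 24-nt constant primer region; full probe sequence given). Purified or IVT nuclear receptor:RXRα heterodimers (3:1 NR:RXRα, mostly 270:90 nM) or homodimers were incubated for 1 h in PBS with 2% milk and no ligand, then detected with Alexa488 antibodies. Fluorescence from o1-orientation probes (~5 replicates averaged) was converted to z-scores against 500 random hg19 background probes. Variable regions are seed direct-repeat (DR0–DR5) sites, all their single-nucleotide variants and half-site ablations.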
ATATGTACGTTAGCTGGGGTCATTCAGACTAGGC showed a PBM binding z-score of 5.16. With TGAATGAGCTTATAAGATCAGGGAACGTTGCAAA the PBM binding z-score was -0.361. Work on TCATATTGGTAAATGCTAGGTGAAAGTCCGATCT yielded a PBM binding z-score of 0.687. For GCTAGCAGCCCATTTGGGTCACTCAATGACGGGC, the PBM binding z-score was -0.389. In the case of GATACAGGGTTAGCTAGAGGCCAGAGTATGGAAA, the PBM binding z-score was 0.139. Work on GATACCGGGTCAGCTAGAGGCCAGAGTATGGAAA yielded a PBM binding z-score of 2.26. AGTCAAAGTTCAGAACGAGGTAACGTAAAGCACG was tested, and the PBM binding z-score was 2.86. TCGAGTAGGTTACGGGCATTCAGAATGGCGTCGA was tested, and the PBM binding z-score was -0.46. CCAGACAGGTGAAAGGTAACTGAGTCTGGTACGC showed a PBM binding z-score of 0.972. GCATATAGGTAATACAAGGTGAAAGTGCGATTGT gave a PBM binding z-score of 0.469. Sequence GCTTACGGGTCAAAGGTTATAGGATGAATAGAAT has a PBM binding z-score of 5.56. For ATATGTAGGTTAGCTGGGGTAATTCAGACTAGGC, the PBM binding z-score was 0.945. In the case of CGTCCAAGGTCAAGGTCAGCGAAAGAGACTCGAA, the PBM binding z-score was 4.97. Sequence CCTTACGGGTCACGAGGTTATAGCACGACGAGCG has a PBM binding z-score of 5.23. With GGAACGAAGGCAAAGTTGATAGCATCTGTCGACG the PBM binding z-score was -0.832. GCAGACAGGTGAAACGCGGGTAACTCAGGGTGGC gave a PBM binding z-score of -0.339. GCTGCTAGGTCAACTGATGATCAGCTAAAGCTCG gave a PBM binding z-score of 1.38. In the case of AGTCAAAGTTTAGGACGAGGTAACGTAAAGCACG, the PBM binding z-score was 0.00949. In the case of TCTATTAGTTGAAGGGCAACAGACGAGTCCGTTT, the PBM binding z-score was 1.01. For ATCGAAAGGTCGGGGTGAGTATAGAGAAAGGGAA, the PBM binding z-score was 3.1. Work on CTCGAACGGTCGGTTGAGGTGAGTATACGGATAA yielded a PBM binding z-score of -0.265. Work on CCGACTGGGGCACAAGGTTACCATAAGCCAGCCC yielded a PBM binding z-score of 0.209. Work on GCTTACGGGTCAAAGGTTATATCATGAATAGAAT yielded a PBM binding z-score of 5.71. For TCTATTAGTTGCAGGGCAACCGACGAGTCCGTTT, the PBM binding z-score was 0.743. TCTTGTAGATCAATAGAGGTTAACAAAGTGCGCT showed a PBM binding z-score of 2.2. ATACCAAGGTGATCGTGAGGTCGTTGTTACTAAC gave a PBM binding z-score of 3.18. In the case of CAAACTAGGTCACCGGAAGGTCAAAATCCGCATG, the PBM binding z-score was 5.69. Work on CCTACTCGGCCATTCAGAGGTCATTGATCATATG yielded a PBM binding z-score of 4.06. For TCATATAGATAAATGCTAGGTGAAAGTCCGATCT, the PBM binding z-score was 0.736. Sequence GCTAGCAGGCCATATGGGTCACTCAATGACGGGC has a PBM binding z-score of 0.951. With GCAGACAAGTGAAACGCAGGTAACTCAGGGTGGC the PBM binding z-score was -0.581. TATACAGGGTCAAAGGCCAGAGTTCGAATGTCGA gave a PBM binding z-score of 5.34. Sequence TTACCAAGGCGAAAGGTCGTTGATGCACGCCTTG has a PBM binding z-score of 1.65. AATACAGGGTCACTAGGCCAGACTAGGTACGAAT gave a PBM binding z-score of 4.22. Sequence TCGAGTAGGTTACCCATGGGGCATTCAGCTTTCT has a PBM binding z-score of -0.0423. TAGCCTAGGTCATTCACGGGCCAGTATAGAAAGC gave a PBM binding z-score of 2.28. Work on TAGCCTAGGTCATATCGGGCCAGTATACGCTATA yielded a PBM binding z-score of 2.28. TCTAGCAGGCCAGAAGGTCACTCAAGAGGTACGG was tested, and the PBM binding z-score was 2.16. CAAACTAGGTCCCAGAGGTCAAAGTCCGTGCGTA gave a PBM binding z-score of 5.88. For ATCTCTAGGTAAAGGTAGTTCAGTGAATGCAAAT, the PBM binding z-score was 1.12.
